Laboratory results taken from PubChem BioAssay (NCI).
This is part of a sample that, as a whole, favours compounds with a hit. Of some 83,000 tested, about 20% had one in any assay.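 Percent growth is the endpoint: 0 to 100 indicates growth inhibition (40 means 60% inhibition), 0 means no net growth, and negative values indicate cell death.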 The source made the active and inactive calls. The calls were made as follows: active = growth percent below 10; inactive = the rest.

Columns and labels:
Test in all cases: NCI-60 one-dose screen, 48 h (100 = growth as untreated, 0 = no growth, -100 = all killed)
Conditions in all cases: 10 µM unless noted
T-47D breast = test system: T-47D breast
BT-549 breast = test system: BT-549 breast
MDA-MB-435 melanoma = test system: MDA-MB-435 melanoma
SW-620 colon = test system: SW-620 colon
MCF7 breast = test system: MCF7 breast
HCT-116 colon = test system: HCT-116 colon
HCC-2998 colon = test system: HCC-2998 colon
KM12 colon = test system: KM12 colon

Measured: growth

CNC(=O)c1cccc(Cn2nc(C)c(NC(=O)c3ccc(COc4ccc(C(F)(F)F)cc4C)cc3)c2C)n1
inactive: BT-549 breast 22.1% | MDA-MB-435 melanoma 43.2% | SW-620 colon 81.8% | MCF7 breast 21.7% | HCT-116 colon 24.4% | HCC-2998 colon 61.7% | KM12 colon 65.4%
active: T-47D breast 7.54%

COc1cc2c3c(c4c5ccccc5[nH]c4c2c(OC)c1OC)C(=O)N(CCN1CCOCC1)C3=O
inactive: T-47D breast 66% | BT-549 breast 73.5% | MDA-MB-435 melanoma 73.9% | SW-620 colon 32.4% | MCF7 breast 32% | HCT-116 colon 19.7% | HCC-2998 colon 69.5% | KM12 colon 61%

O=C1c2ccc3c4c(ccc(c24)C(=O)N1CCCNCc1ccccc1Cl)C(=O)N(CCCNCc1ccccc1Cl)C3=O
active: T-47D breast -25.5% | BT-549 breast -69% | MDA-MB-435 melanoma -43.7% | SW-620 colon -82.7% | MCF7 breast -78.2% | HCT-116 colon -6.85% | HCC-2998 colon -85.5% | KM12 colon -72.5%

CCOC(=O)Nc1ccc(-c2ccc3c(c2)NC(=O)/C3=C\c2ccc[nH]2)cc1
inactive: BT-549 breast 56.4% | MDA-MB-435 melanoma 102% | SW-620 colon 113% | MCF7 breast 10% | HCT-116 colon 107% | HCC-2998 colon 85.8% | KM12 colon 63.6%
active: T-47D breast 6.7%

CN1CCN(c2ccc(NC3=C(Cl)C(=O)c4ncccc4C3=O)cc2C(F)(F)F)CC1
active: T-47D breast -19.7% | MDA-MB-435 melanoma -62.5% | SW-620 colon -53% | MCF7 breast -49.1% | HCT-116 colon -57.3%
inactive: BT-549 breast 89.8% | HCC-2998 colon 105% | KM12 colon 105%

O=C(NCCc1ccccc1)Nc1ccc2cc3ccc(NC(=O)NCCc4ccccc4)cc3nc2c1
inactive: T-47D breast 29.7% | BT-549 breast 70.6% | KM12 colon 47.7%
active: MDA-MB-435 melanoma -13.7% | SW-620 colon 1.33% | MCF7 breast 0.969% | HCT-116 colon -32.5% | HCC-2998 colon -8.17%

O=C1c2ccccc2C(=O)c2c([N+](=O)[O-])ccc(Cl)c21
inactive: T-47D breast 46.7% | BT-549 breast 88.5% | MDA-MB-435 melanoma 106% | SW-620 colon 28.9% | MCF7 breast 71.7% | HCT-116 colon 63.6% | HCC-2998 colon 104% | KM12 colon 79.1%

COc1ccc(CNCCN2C(=O)c3ccc4c5c(ccc(c35)C2=O)C(=O)N(CCNCc2ccc(OC)c(OC)c2OC)C4=O)c(OC)c1OC
active: T-47D breast -18.4% | BT-549 breast -11.4% | MDA-MB-435 melanoma -48.2% | SW-620 colon -37% | MCF7 breast -67.1% | HCT-116 colon 1.82% | HCC-2998 colon -79.5% | KM12 colon -41.4%

N#C/C(=C\c1cccc(C#N)c1)c1ccccc1
inactive: T-47D breast 78.7% | BT-549 breast 102% | MDA-MB-435 melanoma 100% | SW-620 colon 105% | MCF7 breast 105% | HCT-116 colon 94.2% | HCC-2998 colon 93.1% | KM12 colon 102%

CC1=C(C(=O)/C=C/c2c[nH]c3ccccc23)C(c2ccccc2)NC(=S)N1 (configuration not stated)
inactive: T-47D breast 98.6% | BT-549 breast 107% | MDA-MB-435 melanoma 97.4% | SW-620 colon 91.7% | MCF7 breast 95.4% | HCT-116 colon 93.3% | HCC-2998 colon 108% | KM12 colon 106%

Cn1cc(CC2CC(=O)N(c3ccccc3)C2=O)sc1=NC(=O)c1ccccc1 (configuration not stated)
inactive: T-47D breast 91.1% | BT-549 breast 87.2% | MDA-MB-435 melanoma 101% | SW-620 colon 94.5% | MCF7 breast 99.2% | HCT-116 colon 96.9% | HCC-2998 colon 100% | KM12 colon 98.6%

CCOc1ccc(/C=N/Nc2cc(C)nc3ccc(Br)cc23)cc1
inactive: T-47D breast 89.2% | BT-549 breast 91.3% | MDA-MB-435 melanoma 92.6% | SW-620 colon 55.2% | MCF7 breast 75.8% | HCT-116 colon 36.6% | HCC-2998 colon 100% | KM12 colon 84.6%

Cc1nc2sccn2c1-c1cn2ccsc2n1
active: T-47D breast -4.14% | MCF7 breast -39.1%
inactive: BT-549 breast 80.2% | MDA-MB-435 melanoma 95.9% | SW-620 colon 96.9% | HCT-116 colon 88.3% | HCC-2998 colon 50.2% | KM12 colon 64.1%

Cc1ccc(CNc2c3ccccc3nc3cc(NC(=O)CCN4CCCC4)ccc23)cc1
inactive: T-47D breast 16.9% | BT-549 breast 35.3%
active: MDA-MB-435 melanoma 8.86% | SW-620 colon -57.4% | MCF7 breast -22.4% | HCT-116 colon -77.9% | HCC-2998 colon -15.8% | KM12 colon -6.45%

c1ccc2c(-c3c[nH]c4ccccc34)c3c(cc2c1)[nH]c1ccccc13
active: MDA-MB-435 melanoma -3.69%
inactive: T-47D breast 33.8% | BT-549 breast 67.4% | SW-620 colon 42.6% | MCF7 breast 30.9% | HCT-116 colon 46.9% | HCC-2998 colon 82.8% | KM12 colon 35.7%

CC(=O)Nc1ccc(-c2ccc3c(c2)NC(=O)/C3=C\c2ccc[nH]2)cc1
active: MCF7 breast 9.83%
inactive: T-47D breast 37.5% | BT-549 breast 83.5% | MDA-MB-435 melanoma 90.6% | SW-620 colon 96.4% | HCT-116 colon 104% | HCC-2998 colon 104% | KM12 colon 45.4%

S=c1cc(S)c2cc(Br)ccc2[nH]1
inactive: T-47D breast 84.5% | BT-549 breast 90.7% | MDA-MB-435 melanoma 95.5% | SW-620 colon 99.2% | MCF7 breast 88.7% | HCT-116 colon 78.2% | HCC-2998 colon 102% | KM12 colon 101%

C=CCN1C(=O)/C(=C/C(=O)OC)S/C1=N\NC(=O)c1cc2ccc1/C=C\c1ccc(cc1)/C=C\2
inactive: T-47D breast 62.8% | BT-549 breast 61.7% | MDA-MB-435 melanoma 100% | SW-620 colon 44.5% | MCF7 breast 51.5% | HCT-116 colon 54% | HCC-2998 colon 108% | KM12 colon 81.6%

CC1=C(C(=O)/C=C/c2ccc(N(C)C)cc2)C(c2ccccc2)NC(=S)N1 (configuration not stated)
inactive: T-47D breast 101% | BT-549 breast 118% | MDA-MB-435 melanoma 102% | SW-620 colon 98.8% | MCF7 breast 99.2% | HCT-116 colon 101% | HCC-2998 colon 108% | KM12 colon 101%

Cc1c2cc[nH]c(=O)c2c(C)c2c1[nH]c1cc(OCCN3CCN(C)CC3)ccc12
active: MDA-MB-435 melanoma 4.54% | SW-620 colon 9.61% | MCF7 breast -11.6% | HCT-116 colon 7.2% | KM12 colon 8.55%
inactive: T-47D breast 22.7% | BT-549 breast 33.3% | HCC-2998 colon 35%

CCCC/C=N/NC(=S)NCc1ccccc1
inactive: T-47D breast 88.3% | BT-549 breast 102% | MDA-MB-435 melanoma 98.4% | SW-620 colon 96.1% | MCF7 breast 87.7% | HCT-116 colon 90.9% | HCC-2998 colon 109% | KM12 colon 104%

O=C(Nc1cccc(C2=NCCN2)c1)c1ccc(-c2ccc(C(=O)Nc3cccc(C4=NCCN4)c3)cc2)cc1
inactive: T-47D breast 58.5% | BT-549 breast 93.4% | MDA-MB-435 melanoma 57.4% | SW-620 colon 69.2% | MCF7 breast 18.5% | HCT-116 colon 72.7% | HCC-2998 colon 81.1% | KM12 colon 60.4%

CC(C)c1ccc(Nc2ccc3c(OCCCN4CCN(C)CC4)cccc3n2)cc1
inactive: T-47D breast 68.9% | BT-549 breast 79.6% | MDA-MB-435 melanoma 22.6% | MCF7 breast 18.2% | HCT-116 colon 18.6% | HCC-2998 colon 64.7% | KM12 colon 39.3%
active: SW-620 colon 4.69%

Cc1ccc(-c2nc3ccccn3c2/C=C2/C(=O)Nc3cc(Cl)ccc32)cc1
active: MDA-MB-435 melanoma -12.7%
inactive: T-47D breast 74.6% | BT-549 breast 70.9% | SW-620 colon 49% | MCF7 breast 33.5% | HCT-116 colon 26.5% | HCC-2998 colon 92.2% | KM12 colon 31.9%

CCSCC1CC(O)(c2ccccc2)CC(c2ccc(F)cc2)O1 (configuration not stated)
active: T-47D breast -4.7% | BT-549 breast -0.126% | MDA-MB-435 melanoma 5.06% | SW-620 colon 8.68% | MCF7 breast -11.3% | HCT-116 colon 1.4% | KM12 colon -47.2%
inactive: HCC-2998 colon 69.3%

CCN(CC)CCCC(C)Nc1cc(O)cc2cccnc12 (configuration not stated)
inactive: T-47D breast 110% | BT-549 breast 105% | MDA-MB-435 melanoma 106% | SW-620 colon 97.2% | MCF7 breast 95% | HCT-116 colon 87.6% | HCC-2998 colon 96.4% | KM12 colon 105%

NC(=NCc1ccccc1)C(N=Nc1ccccc1)C(=O)NCc1ccccc1 (configuration not stated)
inactive: T-47D breast 84.6% | BT-549 breast 114% | MDA-MB-435 melanoma 81.4% | SW-620 colon 61.5% | MCF7 breast 69.4% | HCT-116 colon 15.8% | HCC-2998 colon 74.7% | KM12 colon 34.6%

CC(C)(C)[Si](C)(C)OC1[C@@H](O[Si](C)(C)C(C)(C)C)[C@@H](CNC(=O)NC(=O)CCl)O[C@H]1n1cnc2c(NC(=O)Nc3ccccc3)ncnc21 (some centres not stated)
active: T-47D breast -45.7% | BT-549 breast -85.9% | MDA-MB-435 melanoma -79.1% | SW-620 colon -49.7% | MCF7 breast -71.8% | HCT-116 colon -99% | KM12 colon -79.4%

OCc1cnc2ccccc2c1NC1CCCCCC1
inactive: T-47D breast 65% | BT-549 breast 105% | MDA-MB-435 melanoma 91.4% | SW-620 colon 98% | MCF7 breast 73.5% | HCT-116 colon 77.9% | HCC-2998 colon 111% | KM12 colon 96.4%

Cn1c(N2NC(=O)C(N=Nc3ccc(S(N)(=O)=O)cc3)C2=O)nc(-c2ccco2)c(C#N)c1=O (configuration not stated)
inactive: T-47D breast 72.2% | BT-549 breast 109% | MDA-MB-435 melanoma 119% | SW-620 colon 51.9% | MCF7 breast 68% | HCT-116 colon 76.4% | HCC-2998 colon 51.1% | KM12 colon 85.5%

O=S(=O)(NCCNc1nccc(-c2c(-c3cccc(O)c3)nc3occn23)n1)c1cccc(F)c1
inactive: T-47D breast 73.7% | BT-549 breast 104% | MDA-MB-435 melanoma 34.3% | SW-620 colon 115% | MCF7 breast 57% | HCT-116 colon 70.4% | HCC-2998 colon 129% | KM12 colon 88.2%
